Bioassay records as filed in PubChem.
GDH-TPI counter – GDH-TPI coupling enzyme inhibitors, primary screen, artefact control for M. tuberculosis FBA inhibitor project, biochemical, absorbance, full deck | GDH-TPI coupled enzyme counterscreen, NADH absorbance | inhibition, % at 4.8 µM | 1.2% of 360,000 active | AID 588335, 2011; in the data active = inhibition above about 30%;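 note: 0% = DMSO wells and 100% = wells lacking the enzyme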
Mtb bLac sens – beta-lactam sensitization of Mtb H37Rv, H37Rv | M. tuberculosis H37Rv growth with meropenem, percent inhibition | 0.27% of 330,000 active | inhibition, % at 25 µM; call rule not given here;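 note: growth measured after seven days incubation then overnight dye step; 0% = bacteria only wells and 100% = bacteria with antibiotic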
Rv3671c inh – Rv3671c serine protease inhibitors, primary screen, biochemical, fluorescence polarization, M. tuberculosis H37Rv; inhibition, % at 5.96 µM; P9WHR9; AID 2606, 2010; 0.048% of 320,000 active; in the data active = inhibition above about 38%;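 note: extracellular domain of Rv3671c used as enzyme; 0% = enzyme with DMSO and 100% = no enzyme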
Target sequence (P9WHR9 whole entry, looked up, the tested form may be a part): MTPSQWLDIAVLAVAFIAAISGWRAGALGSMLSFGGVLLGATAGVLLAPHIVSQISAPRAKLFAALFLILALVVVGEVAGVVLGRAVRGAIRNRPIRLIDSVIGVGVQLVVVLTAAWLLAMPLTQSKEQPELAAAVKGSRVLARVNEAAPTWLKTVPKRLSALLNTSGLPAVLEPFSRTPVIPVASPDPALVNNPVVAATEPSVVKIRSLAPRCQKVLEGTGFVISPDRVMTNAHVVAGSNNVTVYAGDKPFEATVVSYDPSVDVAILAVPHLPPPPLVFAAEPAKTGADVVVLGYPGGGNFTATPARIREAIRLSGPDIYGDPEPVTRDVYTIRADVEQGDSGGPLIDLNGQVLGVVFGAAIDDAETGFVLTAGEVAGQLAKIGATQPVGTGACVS
RecA splice inh – Mtb RecA intein splicing inhibitors, primary screen, biochemical, fluorescence, HTS. Protein RecA (Mycobacterium tuberculosis (strain ATCC 25618 / H37Rv)), P9WHJ3. cell-free RecA intein splicing. inhibition, % (test concentration not listed). 0.75% of 290,000 active. AID 2221, 2009; in the data active = inhibition above about 30%; inconclusive = no clear call, values can overlap the other calls;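 note: 0% = vehicle wells and 100% = reference inhibitor control wells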
Mtb FBA inh – Mtb FBA enzyme inhibitors, primary screen, biochemical, fluorescence, strain H37Rv. purified M. tuberculosis FBA, fluorescence read-out. inhibition, % at 1 µM. 2.3% of 360,000 active; in the data active = inhibition above about 27%;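 note: 0% = vehicle and 100% = reference inhibitor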
Mtb UGM inh – M. tuberculosis UGM enzyme inhibitors, primary screen, biochemical, fluorescence polarization, single point | inhibition, % at 10 µM | AID 504406, 2011 | purified UGM, fluorescence polarization probe displacement | 0.06% of 320,000 active; in the data active = inhibition above about 10%, passing the limit was not always enough; inconclusive = no clear call, values can overlap the other calls
Starred values were filed as active, the others as inactive; ? = inconclusive; nt = not tested or not shown; + = active, no number. Shown are actives, neighbours in structure and some others; about 4% of the full set was active somewhere.

SMILES | GDH-TPI counter | Mtb bLac sens | Rv3671c inh | RecA splice inh | Mtb FBA inh | Mtb UGM inh
CC(Sc1nc(N)cc(=O)[nH]1)C(=O)NNC(=O)c1cccc(Cl)c1 (stereo not given) | -0.7 | 3.5 | 6.3 | nt | 3.3 | 3.0
COc1cc(OC)cc(C(=O)NC2CC(C)(C)NC(C)(C)C2)c1 | 14.3 | -6.9 | 0.2 | -3.5 | + | 4.8
COc1c(OC(C)=O)ccc(/C=C/c2ccc3ccccc3n2)c1[N+](=O)[O-] | 43.1* | 40.8 | -5.1 | nt | -0.9 | -0.7
CC1=C(C#N)C(c2cccnc2)C2=C(N1)c1ccccc1C2=O (stereo not given) | -0.6 | -6.7 | -7.4 | 0.2 | 2.1 | 0.2
Cc1cccc(OCCN2CSC(=S)N(C)C2)c1 | -5.4 | 99.7 | -5.8 | 41.9* | -1.7 | 0.5
CCN(CC)CCCN(Cc1cc2cc3c(cc2[nH]c1=O)OCO3)C(=O)Nc1ccccc1OC | 31.6* | 0.1 | -2.3 | 7.6 | 12.1 | -0.5
NC(=O)c1cccc(-c2ccnc3c2CC(C(=O)NCc2ccccc2)O3)c1 (stereo not given) | 3.5 | nt | nt | nt | 4.6 | nt
O=[N+]([O-])c1ccc2c(c1)nc1n2CCN(C2CCCCC2)C1 | -1.9 | -3.1 | 3.5 | 4.9 | -2.9 | -0.3
CN(C)c1ccc(C(=O)n2nnc3ccccc32)cc1 | 18.3 | 9.5 | 0.5 | 49.2* | 10.3 | -1.0
C(=C\c1ccco1)/C=N/n1cnnc1 | 51.0* | -4.9 | 13.2 | 7.7 | -8.2 | -2.2
O=C(Cc1cscn1)c1ccc(O)cc1O | 37.5* | -2.9 | 0.7 | nt | -1.4 | -0.1
COc1ccc(/C=C2/CSC/C(=C/c3ccc(OC)c(OC)c3)C2=O)cc1OC | 15.5 | nt | nt | nt | 1.9 | nt
OCCc1c[nH]c2ccc(C(F)(F)F)cc12 | 10.6 | 0.5 | 6.8 | 1.7 | -0.8 | -1.1
O=C(NCc1cccnc1)/C(=C/c1ccc(-c2ccc(Cl)cc2)o1)S(=O)(=O)c1ccccc1 | 40.5* | 99.2 | -14.8 | 35.2* | 5.0 | 2.2
COc1ccc(/C=C(\NC(=O)/C=C/c2ccco2)C(=O)NCCc2nc3ccccc3[nH]2)cc1 | 37.1* | 88.9 | -6.0 | 5.6 | -0.3 | 0.1
CCOC(=O)N1CCC(Nc2c(-c3ccc(C)c(C)c3)c(=O)c2=O)CC1 | 33.0* | 2.2 | 3.5 | 1.2 | -7.5 | -1.3
O=C(CSc1nc(=O)n2ccccc2n1)N1CCCc2ccccc21 | 10.7 | -2.4 | -1.0 | -0.3 | 0.3 | -1.6
COc1cc(/C=N/O)ccc1Oc1cnccn1 | 1.9 | -6.8 | -4.8 | -3.4 | 2.8 | -2.4
COc1ccc(COc2cc(-c3cccc(OC)c3)nc3ccc(NC(=O)c4ccc(C)cc4)cc23)cc1 | 20.3 | 92.4 | -123.5 | 0.6 | 16.5 | 1.0
CCN(CC)C(CNC(=O)CSc1nnnn1-c1c(C)cccc1C)c1ccco1 (stereo not given) | -15.2 | nt | nt | nt | 2.8 | nt
COc1ccccc1/C=C/c1ccc2cccc(O)c2n1 | 10.2 | 100.0 | -6.1 | 1.6 | 1.6 | 1.4
CC(C)CCN(C(=O)C1=COCCO1)c1c(N)n(Cc2ccccc2)c(=O)[nH]c1=O | 3.2 | 0.4 | 0.2 | -1.7 | 6.6 | -0.3
Cc1cc(Nc2c(C)n(C)n(-c3ccccc3)c2=O)n2c(nc3ccccc32)c1C#N | -3.2 | 8.6 | -1.6 | -1.9 | -0.2 | -2.2
CCOC(=O)NN1C(=O)c2ccccc2NC1c1ccc(N(C)C)cc1 (stereo not given) | 16.7 | 3.7 | 5.4 | 4.6 | 9.6 | -1.2
CN(C)/C=C/C(=O)c1ccc(Cl)cc1 | 48.0* | 9.8 | -12.9 | 10.0 | 2.1 | -1.7
C[n+]1ccccc1/C=C/c1ccc2ncccc2c1 | 24.9 | 6.1 | nt | -0.6 | -0.3 | -2.8
